From PubChem BioAssay (NCI)
Where “and” joins values, the source holds several entries; their conditions need not be identical. Equal entries are not always repeated. About 79,000 compounds went through this panel and 15% of them were active in at least one assay; those are over-represented in the sample as a whole. Calls of active or inactive are those of the source. No stated cut-off is given here; in the data, active means growth inhibition above about 70%; inactive means the rest.

Legend:
[1] = NCI Yeast Anticancer Drug Screen. Data for the rad50 strain (AID 155);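 further: 0% = growth of vehicle-only cultures of the same strain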; conditions: S. cerevisiae rad50 strain growth inhibition; at 50.0 µM; active compounds read high
Summary of the method: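 Readout: growth inhibition relative to vehicle-treated cultures. Compound exposure was carried out in a genetically defined yeast strain deficient in DNA damage repair.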

[2] = NCI Yeast Anticancer Drug Screen. Data for the mec2-1 strain (AID 157); conditions: S. cerevisiae mec2-1 strain, at 50.0 µM, active compounds read high
Summary of the method: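 Cells of the genetically defined mec2-1 yeast strain are incubated with test compound. Inhibition of growth is calculated against vehicle-treated controls.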

[3] = NCI Yeast Anticancer Drug Screen. Data for the sgs1 mgt1 strain (AID 161);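 further: 0% = growth of cultures given vehicle only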; conditions: S. cerevisiae sgs1 mgt1 strain, at 50.0 µM, active compounds read high
Summary of the method: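 Test agents were incubated with a DNA-repair-mutant yeast strain. Growth was then read and compared against vehicle-treated controls.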

[4] = NCI Yeast Anticancer Drug Screen. Data for the cln2 rad14 strain (AID 165);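 further: 0% = growth equal to vehicle treated cultures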; conditions: S. cerevisiae cln2 rad14 strain, at 50.0 µM, active compounds read high
Summary of the method: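 The screen exposed genetically defined yeast (cln2 rad14) to test compounds and scored growth inhibition relative to vehicle-treated controls.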

[5] = NCI Yeast Anticancer Drug Screen. Data for the bub3 strain (AID 167); conditions: S. cerevisiae bub3 mutant strain, at 50.0 µM, active compounds read high
Summary of the method: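 Readout: yeast growth inhibition, expressed relative to vehicle-only wells. The test organism is a mutant strain from a panel with lesions in DNA repair or checkpoint genes.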

[6] = NCI Yeast Anticancer Drug Screen. Data for the mlh1 rad18 strain (AID 175); conditions: S. cerevisiae mlh1 rad18 strain growth inhibition; at 50.0 µM; active compounds read high
Summary of the method: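 Compound-treated yeast growth, normalised to vehicle controls. Strain bears defined DNA repair mutations.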

Measured: growth inhibition

CCCCCCCCCCCCCCCC[N+](C)(C)CCOC(C)=O
active: [1] 99.2% and 99% | [2] 99.5% | [3] 99.5% | [4] 98.9% and 98.8% | [5] 99.2% and 99.3% | [6] 99.5% and 99.4%

CN(C)CC1CCCC(CN2CCCCC2)C1=O (configuration not stated)
inactive: [1] -13.3% and -7.95% | [2] -37.8% and 9.7% | [3] -33.5% and 8.2% | [4] 4.6% and -38.9% | [5] -11.6% and -9.5% | [6] -6.4% and 9.4%

CCOC(=O)CNC(=O)c1ccccc1
inactive: [1] 3.7% and -12.2% | [2] -7% and -36.4% | [3] -9.55% and -7.05% | [4] -8% and -13.8% | [5] -2.35% and 27.1% | [6] -1% and -4.65%

O=C(Nc1ccccc1)C1CCCCC1CO (configuration not stated)
inactive: [1] 18.9% and 7.15% | [2] 5.95% and 17.4% | [3] 9.95% and 22.1% | [4] 7% and 7.1% | [5] 2.65% and -6.15% | [6] 5.95% and 31.8%

CC(=O)NC(Cc1ccccc1)C(=O)O (configuration not stated)
inactive: [1] 11.1% and -7.55% | [2] -3% and -7.6% | [3] 15.7% and 4.25% | [4] 6.3% and -52.9% | [5] 6.25% and -14.1% | [6] -18.3% and -27.1%

O=C(O)C1CCCC2C(O)CCC(=O)C12 (configuration not stated)
inactive: [1] -23.5% and -14.2% | [2] -16.3% and -6.8% | [3] -12.7% and -5.6% | [4] -5.45% and 4.25% | [5] -12.9% and -5.9% | [6] -29.4% and -32%

OCC1CCCCO1 (configuration not stated)
inactive: [1] 0.3% and 1.8% | [2] -13.7% and -6.7% | [3] 2.4% and -24.7% | [4] -1.65% and -37.9% | [5] 7.65% and -10.8% | [6] 3% and -8.4%

CC(=O)C1CC(CC(=O)O)C1(C)C (configuration not stated)
inactive: [1] 4.65% and 10.1% | [2] -7.25% and 9.75% | [3] -4.4% and 12.5% | [4] 13.9% and 10.6% | [5] -1.6% and 4.9% | [6] 3.3% and 14.9%

CC(=O)OCC1OC(n2c(-c3ccccc3)cc(-c3ccccc3)c(C#N)c2=O)C(OC(C)=O)C(OC(C)=O)C1OC(C)=O (configuration not stated)
inactive: [1] -14.3% and -1.45% | [2] -3.7% and 6.6% | [3] 1.8% and 3.45% | [4] 23.6% and 0.7% | [5] 5.4% and 3.9% | [6] 16% and -2.25%

CC(C)C(=O)/C=C/c1ccccc1
inactive: [1] 11.1% and 21.2% | [2] -2.4% and -2.75% | [3] 10% and -5.25% | [4] 18.2% and -12.6% | [5] 7.7% and -3.95% | [6] 17.8% and 8%

CCN(CC)C(=O)N1CCN(C)CC1
inactive: [1] 26.1% and -15.6% | [2] -26.9% and -4.6% | [3] 1.4% and -3.65% | [4] -41.1% and 5.8% | [5] -1.1% and 9.7% | [6] 15.2% and -8%

Nc1cc(S(=O)(=O)O)ccc1Cl
inactive: [1] 2.8% and 1% | [2] -15.7% and -2.75% | [3] 11.2% and -20.6% | [4] 10.1% and -43.9% | [5] 6.95% and 14.1% | [6] 3.95% and -13.1%

CCCN=C(N)C(N)=NCCC (tested in a mixture with another compound)
inactive: [1] 0.4% and 6.5% | [2] -3.95% and 7.35% | [3] 9% and 26.4% | [4] -21.4% and 7.55% | [5] 12.6% and 3.75% | [6] 6.65% and 10%

O=CNc1ccc(C(F)(F)F)cc1
inactive: [1] -16.9% and 16.4% | [2] -6.85% and -3.6% | [3] -3.3% and 6.35% | [4] -10.9% and 14.7% | [5] -8.8% and 25.4% | [6] 5.3% and 10.9%

O=c1[nH]c(CCc2ccccc2)nc2ccccc12
inactive: [1] -5.1% and -47.5% | [2] 7.85% and -42.1% | [3] -7.2% and -23.5% | [4] -38% and -11.1% | [5] -26.8% and -31.9% | [6] -2.8% and -4.05%

CCC(C)C(N)C(=O)O (configuration not stated)
inactive: [1] -39.2% and 2.9% | [2] -31.7% and -21.1% | [3] -17.4% and -2.15% | [4] -29.3% and 5.4% | [5] -14.1% and 4.05% | [6] -28.9% and 5.5%

OC/C=C/c1ccccc1
inactive: [1] 5.7% and 14.7% | [2] 6.7% and -3.15% | [3] 12.1% and -16.6% | [4] 10.1% and -2.55% | [5] 2.65% and 12.1% | [6] 14.7% and -8.85%

Cc1ccc(C2=Nc3c(N)nc(N)nc3NC(c3ccccc3)C2)cc1 (configuration not stated)
active: [1] 78.3% and 79.8% | [2] 81.8% and 79.5% | [3] 89.2% and 89.4% | [5] 75.8% and 77.4% | [6] 90% and 88.4%
inactive: [4] 63.5% and 62.7%

CC(C)(C)CC(C)(C)c1ccc(O)c(SSc2cc(C(C)(C)CC(C)(C)C)ccc2O)c1
inactive: [1] 4.95% and 11.8% | [2] -16.1% and 4.4% | [3] 7.7% and -8.55% | [4] 13.2% and -17.5% | [5] 11.5% and 0.5% | [6] 6.65% and 24.1%

Nc1ncnc2c1ncn2C1(CO)OC(CO)C(O)C1O (configuration not stated)
inactive: [1] 13.7% and 3.2% | [2] -9.1% and -6.15% | [3] -13.9% and -0.2% | [4] -0.65% and -23.2% | [5] 5% and 19.4% | [6] 11.2% and -1.25%

CN(C)CC1CCCCC(CN(C)C)C1=O (configuration not stated)
inactive: [1] -23.1% and -15.7% | [2] -5.8% and 2.95% | [3] -14.8% and -8.7% | [4] 4.4% and -52.7% | [5] -11.8% and 7.95% | [6] -13.6% and -8.7%

CCC(C)NC(=O)C1C2CC3OC(=O)C1C3C2 (configuration not stated)
inactive: [1] 9.85% and -12.7% | [2] -4.55% and 5.6% | [3] -2.75% and -18.9% | [4] -42.8% and -40.3% | [5] -9.5% and -6.5% | [6] 3.1% and -5.65%
